Screening data deposited in PubChem by National Center for Advancing Translational Sciences (NCATS).
Shown are actives, neighbours in structure and some others; about 21% of the full set was active somewhere.
Shiga toxin inh: A qHTS for Small Molecule Inhibitors of Shiga Toxin; Vero cells, Shiga toxin protein synthesis inhibition reporter; inhibition, % at 38.7 µM; hit rate 9.2% among 290,000; AID 2315, 2010; in the data active = inhibition mostly above about 28%, no sharp cut-off; inactive = mostly below about 43%
Pf growth 48h: Primary qHTS for delayed death inhibitors of the malarial parasite plastid, 48 hour incubation | P. falciparum luciferase growth in erythrocytes, 48 h | Potency, µM (titrated, usually from 28.7 µM), most hits filed as inhibitors | hit rate 5.9% among 310,000 | AID 504832, 2011
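Luminescence readout; reporter = integrated firefly luciferase in P. falciparum. RBC culture at 2% hematocrit, 0.1% parasitemia final, 37 C/5% CO2; decreased signal taken as growth inhibition.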
CHX counter: Cycloheximide Counterscreen for Small Molecule Inhibitors of Shiga Toxin. cell reporter, cycloheximide protein synthesis inhibition counterscreen. max response, %. hit rate 12% among 300,000. AID 2314, 2010; in the data active = max response mostly above about 13%, no sharp cut-off; inactive = mostly below about 14%; note: read at 38.3 µM for the half of the compounds with a filed dose
HCMV inh: qHTS Assay for inhibitors of the human cytomegalovirus (HCMV) | HFF cells, HCMV-luciferase reporter, 72 h; hits give low values | activity change, negative = inhibition, % at 57.5 µM | hit rate 4.5% among 410,000; in the data active = activity change below about -60%; inconclusive = no clear call, values can overlap the other calls; inactive = above about -39%
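Human foreskin fibroblasts infected with luciferase-reporter HCMV at MOI 1 PFU/cell, compounds at two doses. Luciferase measured 72 h post infection; normalized to buffer-only basal and Salinomycin (10uM) controls.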
Pf growth 96h: Primary qHTS for delayed death inhibitors of the malarial parasite plastid, 96 hour incubation; Potency, µM (highest dose often 28.7 µM), actives largely listed as inhibitors; hit rate 6.9% among 320,000; P. falciparum luciferase reporter growth, 96 h
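Luminescence readout: decreased luciferase signal marks inhibited growth of reporter-expressing P. falciparum in infected red cells (2% hematocrit, 0.05% parasitemia final), exposed to compound two generations (96 h, 37 C, 5% CO2).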
HCV inh: qHTS Assay for Inhibitors of Hepatitis C Virus (HCV) | Potency, µM (titrated, usually from 41.8 µM), usual class: inhibitors | Huh7.5.1 HCVcc-Cre infection, luciferase reporter, 44 h | hit rate 3.4% among 340,000
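Antiviral activity was scored by luciferase reporter output from cells infected with HCVcc-Cre (~0.5 moi) in presence of compound, 44 h infection period, cells seeded 1,000/well 4 h prior.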
Hits are given with their value; - = inactive; ? = inconclusive; . = no result shown; [ ] = dose if it differs, or a comment. Unless noted, calls come from the whole dose curve; as a rule, active = well fitted inhibition curve with a large enough effect; inconclusive = small, poorly fitted or top-dose-only effect, or another doubt; inactive = no such curve, though single readings can be large or run the other way.

SMILES | Shiga toxin inh | Pf growth 48h | CHX counter | HCMV inh | Pf growth 96h | HCV inh
O=C(O)CCSc1nnc(COc2cccc3ccccc23)n1-c1cccc(Cl)c1 | - | ? | - | -99.0 | - | -
Cc1cc(C)n(-c2ccc(C(=O)OC(C)C)cc2)n1 | - | - | 20 | - | - | -
CCCCN(C(=O)c1ccc(S(=O)(=O)N2CCCC2)cc1)C1CCS(=O)(=O)C1 (configuration not stated) | . | - | . | - | - | -[8.37 µM]
CCCCOC(=O)C1=C(C)NC2=C(C(=O)CCC2)C1c1cc(OC)ccc1OC (configuration not stated) | - | . | - | ? | 13µM | -
CC(C)NC(=O)N(C)C[C@H]1Oc2ccc(NC(=O)C3CCCCC3)cc2C(=O)N([C@H](C)CO)C[C@@H]1C | . | . | . | - | . | -
COCCn1c(N)c(C(=S)NC(=O)c2cccs2)c(=O)[nH]c1=O | - | - | - | - | - | ?
CC1CCC(NC(=O)CCS(=O)(=O)c2ccc3c(c2)CC(C)N3C(=O)C2CC2)CC1 (configuration not stated) | - | ? | - | - | - | -
Cc1ccc2nc(-c3ccc(NS(=O)(=O)c4c(C)n(C)c(=O)n(C)c4=O)cc3)sc2c1 | 121 | - | 67 | - | - | ?
O=C(OCC(=O)N1N=C(c2ccc(Cl)cc2)CC1c1ccco1)c1ccco1 (configuration not stated) | - | - | - | - | - | -
O=C(COC(=O)c1ccc(N2CCCC2=O)cc1)Nc1ccccc1 | . | - | . | - | - | -
CCOc1ncccc1C(=O)Nc1ccc(OC)c(S(=O)(=O)N2CCOCC2)c1 | . | - | . | - | - | -
COc1cccc(C2=Nn3c(nnc3-c3ccccc3OC)SC2)c1 | - | . | - | . | . | .
CCOC(=O)N1CCN(C(=O)c2ccc3c(c2)N(Cc2ccccc2F)C(=O)c2ccccc2S3(=O)=O)CC1 | . | . | . | - | . | .
COC(=O)CSc1nnc(-c2cccc(O)c2)o1 | . | . | . | -64.7 | . | .
Cc1cc(SC(C)C(=O)Nc2ncc(Cl)cc2Cl)nc2ccccc12 (configuration not stated) | - | - | - | - | - | ?
O=C(NCc1ccccc1Cl)[C@H]1CCCN1C(=O)[C@H]1CCCN1C(=O)c1cccs1 | . | . | . | - | . | .
CC(C)(C)C(=O)Nc1ccccc1C(=O)Nc1cc(Cl)ccc1Cl | - | 11.7µM | - | - | 4.15µM | -
CN(C)CCNc1nc2sc3c(c2c(=O)n1CCc1ccccc1)CCCCC3 | - | 2.08µM | - | -98.9 | 2.33µM | ?
CN(C(=O)c1ccc(OCC=C(c2ccccc2)c2ccccc2)cc1)c1ccccc1I | - | . | - | . | . | .
COc1cccc(Cn2c(=O)n(-c3cccc(Cl)c3)c(=O)c3c4c(sc32)CN(C(C)=O)CC4)c1 | . | . | . | - | . | .
O=C(O)c1cc(-c2ccc3c(c2)OCCO3)n[nH]1 | - | - | - | - | ? | -
O=C(CNC(=O)c1ccc(F)cc1)OCc1cc(=O)n2ccsc2n1 | . | . | . | - | . | .
N#C/C(=C/c1ccc(N2CCOCC2)o1)c1ccc(Br)cc1 | 109.5 | - | 76.8 | - | 5.22µM | ?
O=C(Oc1ccc(-c2ccccc2)cc1)N1CCCCC1 | 65 | - | 35 | - | . | -
COc1ccc(OC)c(CN2CCN(Cc3ccc(OC)c(OC)c3OC)CC2)c1 | . | . | . | - | . | .
SMILES | Shiga toxin inh | Pf growth 48h | CHX counter | HCMV inh | Pf growth 96h | HCV inh
COc1cccc(-c2nc(N3CCCC3)c3ccccc3n2)c1O | - | - | - | - | - | 5.01µM
Cc1cc(C(=O)N/N=C/c2ccc[nH]2)n[nH]1 | 36 | - | 16 | ? | - | 1.4µM
COc1ccc(/C=C(/NC(=O)c2ccco2)C(=O)N2CCc3ccccc32)cc1OC | - | - | - | - | - | -
CCOC(=O)C1CCCN(C(=O)c2ccc(C(F)(F)F)nc2C)CC1 (configuration not stated) | . | . | . | - | . | .
CCN(CC)C(=O)CSc1nc2c(sc(=S)n2-c2ccccc2OC)c(=O)n1-c1ccccc1 | - | 12µM | - | ? | ? | -
Cc1[nH]c2ccccc2c1/C=N/Nc1nc(Nc2ccccc2)nc(N2CCOCC2)n1 | - | ? | 20 | -99 | ? | ?
COC(=O)CN1C(C(=O)c2ccccc2)=C(OC(=O)c2ccc(C)cc2)c2ccccc2S1(=O)=O | . | . | . | - | . | .
O=C(Cc1ccc(Cl)cc1)N1CCOCC1 | - | - | - | - | 14.7µM | -
COc1ccc(C(=O)Nc2cc(Cl)ccc2Cl)c(OC)n1 | - | - | 17.8 | . | - | -
